# Shown are actives, neighbours in structure and some others; about 6.2% of the full set was active somewhere.
# Marburg entry inh: blocks Marburg virus binding to or entry into cells. Marburg virus pseudotyped entry inhibition, cell reporter. Potency, µM (series often up to 37.8 µM), for the others: top-dose activity change, negative = inhibition, hits mostly inhibitors. actives 1.8% (n = 300,000). AID 540276; calls by dose curve; tested in HEK293 cells; further: potency means the concentration at half of the fitted maximal effect
# HCMV inh: human cytomegalovirus inhibition. actives 4.5% (n = 410,000). AID 1259415. HFF cells, HCMV-luciferase reporter, 72 h; active compounds read low. activity change, negative = inhibition, % at 57.5 µM; in the data active means activity change below about -60%; inconclusive means no clear call, values can overlap the other calls; inactive means above about -39%
#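 Cell-based, HFFs, 1000 cells/well, 16 h 37C; cpds in DMSO + HCMV-luc, MOI 1 PFU/cell; 72 h 37C; OneGlo luminescence after 5 min RT; norm. to buffer vs Salinomycin 10uM.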
# FMDV antiviral: blocks foot and mouth disease virus; Potency, µM (series often up to 57.9 µM), inactives show at the top dose activity change, negative = inhibition, most hits filed as inhibitors; actives 1.2% (n = 410,000); FMDV antiviral cell-based qHTS; calls by dose curve; tested in HEK293T cells; further: read-out not given here; potency means the concentration at half of the fitted maximal effect; nearly all actives have a fitted effect of over 45% in size
# Lassa entry inh: Lassa virus entry inhibition | Potency, µM (titrated, usually from 37.9 µM), for inactives: top-dose activity change, negative = inhibition, actives largely listed as inhibitors | actives 1.2% (n = 300,000) | Lassa virus pseudotype entry inhibition, cell reporter | AID 540256; calls by dose curve; tested in HEK293 cells; further: potency means the concentration at half of the fitted maximal effect; nearly all actives have a fitted effect of over 50% in size
# The depositor's hits bear a star; ? = inconclusive; nt = no result shown; [ ] = remark or other dose. On the % scale 0 is the no-effect control and ±100 the full control effect.
SMILES,Marburg entry inh,HCMV inh,FMDV antiviral,Lassa entry inh
Fc1ccc(CSc2ccc3nnc(-c4cccnc4)n3n2)cc1,-20%[46.1 µM],22,?,13µM*
CCc1cc2c(nc1CC)CCCN2CCOC,nt,3,nt,nt
CC(C)(C)C1CCc2nc(NC(=O)c3cccc(Cl)c3)sc2C1 (centres undefined),?,-90*,2µM*,1%[46.1 µM]
CC(C)(C)C1CCc2nc(NC(=O)c3ccc([N+](=O)[O-])cc3)sc2C1 (centres undefined),2%[46.1 µM],-74*,?,9%[46.1 µM]
O=C(O)c1ccccc1Nc1ccc([N+](=O)[O-])cc1,0.5µM*,?,46%,1.1µM*
COc1ccc2nc(NC(=S)N(C)C)sc2c1,10µM*,?,-50%,?
Cc1nn(-c2ccc(N3CCCC3)nn2)c(C)c1CCC(=O)N1CCN(c2ccccc2F)CC1,nt,-62*,-15%,-1%[46.1 µM]
CN(C)S(=O)(=O)c1cc(NC(=O)CSc2ncc(C(F)(F)F)cc2Cl)ccc1Cl,?,?,28µM*,?
COc1ccc2c(/C=C/c3cc[n+](C)cc3)c[nH]c2c1,-28%,-99*,?,-15%
Cc1ccc(-c2[nH]ncc2/C=N/n2c(COc3ccccc3)nc3ccccc3c2=O)cc1,?,-78*,-23%,?
Cc1noc(-c2ccccc2)c1-c1ccccc1[N+](=O)[O-],nt,-100*,nt,nt
Cc1c(C(=O)Nc2ccc(C(C)C)cc2)sc2nc[nH]c(=O)c12,nt,57,2%,?
Cc1ccc(-c2nn3c(C)nnc3s2)cc1NC(=O)c1ccc(-c2ccc(Cl)cc2Cl)o1,15µM*,-74*,-5%,?
O=C(CN1CCC(NC(=O)Cc2ccccc2)CC1)Nc1ccccc1Br,7%,-64*,?,?
O=C1c2ccccc2S(=O)(=O)N1CCOc1ccc(F)cc1,4%,28,11%,8%
COc1cc(-c2cc(C(=O)Nc3ccc(O)cc3)c3ccccc3n2)cc(OC)c1OC,nt,-1,?,nt
Brc1ccc(-c2nnc(Cc3ccccc3)o2)cc1,nt,33,87%,nt
Cc1[nH]n(-c2cccc([N+](=O)[O-])c2)c(=O)c1-c1ccccc1,nt,-35,1%,nt
CCC(=O)[C@@H](C)[C@@H](O)[C@H](C)C[C@@H](C)C1OC(=O)C[C@@]2(O)CC=C(C)C(O2)C(C)=CCCC[C@H](O[C@H]2C[C@@H](OC(N)=O)[C@H](O)[C@@H](C)O2)C=C[C@H](C)C[C@H]1C (some centres undefined),nt,nt,18µM*,nt
Cc1cccc(OCC(=O)Nc2ccc3nc(Nc4cccc(C(F)(F)F)c4)cc(C)c3c2)c1,nt,-35,-1%,-1%[46.1 µM]
CCOC(=O)c1cnc(-n2nc(C)cc2C)nc1Nc1ccc(N(C)C)cc1,?,-5,-17%,7.3µM*
NS(=O)(=O)c1ccc(CNC(=O)CNC(=O)Cc2ccccc2)cc1,-6%[46.1 µM],-8,-19%,11%
Cc1cccc(-c2nc(CSCC(=O)N3CCN(c4ccccn4)CC3)c(C)o2)c1,?,-66*,16µM*,?
Cc1nnn(-c2nonc2N)c1C(=O)N/N=C/c1cccc2ccccc12,?,-65*,-4%,-3%
O=C(CN1CCC(C(=O)O)CC1)Nc1ccccc1Oc1ccccc1,13%[46.1 µM],31,0%,3%[46.1 µM]
SMILES,Marburg entry inh,HCMV inh,FMDV antiviral,Lassa entry inh
O=C1N[C@@H](Cc2c[nH]c3ccccc23)COC(=O)[C@@H](Cc2ccc(F)cc2)CC/C=C/C[C@@H]1CC(=O)N(CCO)Cc1ccccc1,nt,?,-23%,nt
CCn1cc(C(=O)NCc2ccccc2OC)c(=O)c2cc(S(=O)(=O)N3CCCCC3)ccc21,?,-77*,-26%,-36%[46.1 µM]
O=C(/C=C/c1ccc([N+](=O)[O-])cc1)Oc1ccc(/C=N/NC(=O)c2ccncc2)cc1,nt,-1,-16%,nt
CCCc1c(-c2ccc(F)cc2F)ncn1Cc1ccccc1OC,nt,-78*,?,nt
NC1=C(Cl)C(=O)c2ccc(S(N)(=O)=O)cc2C1=O,2µM*,-101*,2.5µM*,?
CCCCN1C=CC(=C2C(=O)c3ccccc3C2=O)C=C1,?,-88*,10µM*,?
C=CCC1(CC)C(=O)NC(=S)NC1=O,?,6,-35%,?
C=CCn1c(-c2ccc(OC)cc2)csc1=Nc1c(C)n(C)n(-c2ccccc2)c1=O,-8%,?,22µM*,-6%
CN(Cc1c(C(=O)N/N=C/c2cccc(O)c2)nnn1-c1nonc1N)C1CCCCC1,nt,0,0%,nt
CC(Sc1ncn[nH]1)C(=O)NCc1ccccc1 (centres undefined),14%[46.1 µM],-99*,-27%,-2%[46.1 µM]
CCOC(=O)C1(Cc2cccc(OC)c2)CCN(Cc2cccc(O)c2)CC1,?,-30,?,-15%
COc1ccccc1CNc1nc(NC(C)C)nc2cc(-c3ccccc3)sc12,nt,-36,-6%,nt
COc1ccc(C2c3ccc4ccccc4c3Oc3ncn(CCO)c(=N)c32)cc1OC (centres undefined),7%,nt,-13%,nt
O=[N+]([O-])c1cccc(-c2ccc(C(=S)N3CCN(c4ccc(F)cc4)CC3)o2)c1,?,-24,-4%,17%
CC(C)CC(=O)N1CCN(c2ccc([N+](=O)[O-])cc2Cl)CC1,?,-36,?,-3%
COc1ccc(S(=O)(=O)N2CCC(C(=O)NCCc3ccc(OC)c(OC)c3)CC2)cc1,nt,-5,-18%,nt
COc1ccc(Nc2oc(COc3ccc(Cl)cc3)nc2C#N)cc1,?,-78*,?,?
O=C(O)C1=CC(=C(c2ccc(O)c(C(=O)O)c2)c2ccc(O)c(C(=O)O)c2)C=CC1=O,0.44µM*,nt,2%,?
CCc1ccc(NC(=O)C(=O)NCC(c2cccnc2)N2CCc3ccccc3C2)cc1 (centres undefined),nt,-28,10µM*,18%[46.1 µM]
CCCCCCOc1ccc(/C=C/C(=O)Nc2sc3c(c2C(=O)OC)CCC3)cc1OC,nt,-107*,14µM*,20%[46.1 µM]
O=C(NCCc1ccccc1)c1ccc2c(c1)nc1n2CCOC1,nt,26,-56%,3%[46.1 µM]
COc1ccc(-c2nc(-c3ccccc3)c(-c3ccc(O)cc3)[nH]2)cc1,-17%[46.1 µM],47,-21%,-1%[46.1 µM]
Cc1cc(C)n(-c2ccc(C(=O)Nc3ccc(C)c(S(=O)(=O)N4CCOCC4)c3)cc2)n1,10µM*,-83*,14µM*,?
COc1cc(/C=C/C(=O)O)cc(S(=O)(=O)NCc2ccco2)c1OC,8%,-14,55%,?
CC1CCCN(C(=O)COC(=O)C2CCN(S(=O)(=O)c3c(Cl)cccc3Cl)CC2)C1 (centres undefined),?,-14,-9%,7%
O=C(COc1ccc(Cl)cc1Cl)NNC(=S)Nc1ccc(F)cc1,-9%,-103*,-6%,-9%
CCOc1cc(/C=C/c2ccc3cccc([N+](=O)[O-])c3n2)ccc1OCC(=O)N(C)C,?,-109*,?,nt
